# From PubChem
# An excerpt weighted towards active compounds, which were near 6% of everything screened.
# D1 PAM = Potentiators of Human D1 Dopamine Receptor: qHTS. potentiation, % at 10 µM. 360,000 tested, 0.036% active. HEK293 TREx D1 cells, calcium flux, dopamine EC20 potentiation. AID 504651, 2011. D(1A) dopamine receptor (Homo sapiens), P21728; in the data active = potentiation above about 30%; note: 0% is about no effect
# Target sequence (P21728 whole entry, looked up): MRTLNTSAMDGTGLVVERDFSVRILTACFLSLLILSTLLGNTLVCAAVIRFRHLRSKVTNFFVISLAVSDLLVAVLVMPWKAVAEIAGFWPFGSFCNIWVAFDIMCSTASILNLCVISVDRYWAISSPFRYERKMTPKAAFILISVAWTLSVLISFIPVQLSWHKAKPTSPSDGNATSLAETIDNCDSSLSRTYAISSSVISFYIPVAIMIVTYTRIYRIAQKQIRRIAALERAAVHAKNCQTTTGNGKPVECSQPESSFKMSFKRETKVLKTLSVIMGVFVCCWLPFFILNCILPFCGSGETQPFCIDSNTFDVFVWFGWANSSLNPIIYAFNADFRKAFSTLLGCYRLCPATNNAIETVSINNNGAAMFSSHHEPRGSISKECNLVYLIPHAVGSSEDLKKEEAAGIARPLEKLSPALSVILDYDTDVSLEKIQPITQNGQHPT
# D1 agonist = Allosteric Agonists of the Human D1 Dopamine Receptor: qHTS; D(1A) dopamine receptor (Homo sapiens), P21728; HEK293 T-REx D1 cells, calcium flux, agonist mode; activation, % at 2 µM; 360,000 tested, 1% active; AID 504660, 2011; in the data active = activation above about 30%; note: 0% is about no effect
#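 Tetracycline-induced HEK293 TREx D1 cells, force-coupled to calcium signalling, were dye-loaded with a no-wash calcium kit. Compound was pin-added after a 10 s baseline. Fluorescence was read kinetically at 1 cycle/s for 180 s, with calcium rises flagged as agonism.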
# D1 antagonist = Antagonist of Human D 1 Dopamine Receptor: qHTS | D(1A) dopamine receptor (Homo sapiens), P21728 | HEK293 TREx D1 cells, calcium flux, dopamine EC80; stronger effect = lower value | activity change, negative = inhibition, % at 10 µM | 360,000 tested, 3.2% active; in the data active = activity change below about -30%; note: % is set by controls: 0 for no effect and ±100 for the full control effect
#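 Allosteric or orthosteric antagonism assessed as attenuation of the calcium response to EC80 dopamine, added 180 s after compound, in induced HEK293 Trex D1 cells loaded with no-wash calcium dye.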
# DRD3 agonist = qHTS of D3 Dopamine Receptor Agonist: qHTS | D(3) dopamine receptor (Homo sapiens), P35462 | max activation, % | D3R DiscoveRx beta-arrestin cells, luminescence, 90 min | 410,000 tested, 0.58% active; in the data active = max activation above about 30%; note: 0% is about no effect
#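 Agonist-mode cell screen: cells plated at 1500/well and incubated overnight at 37 °C, then exposed to library compounds for 90 min at 37 °C. Detection reagent was added for 30–60 min at room temperature, and luminescence was read.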
# D3 antag = qHTS of D3 Dopamine Receptor Antagonist: qHTS; D(3) dopamine receptor (Homo sapiens), P35462; D3R cells, DiscoveRx beta-arrestin luminescence, antagonist mode; stronger effect = lower value; max response, negative = inhibition, %; 360,000 tested, 2.5% active; AID 652054, 2013; in the data active = max response below about -50%; note: % is set by controls: 0 for no effect and ±100 for the full control effect
#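 Cells plated overnight at 1500 cells/well, then exposed to library compounds with dopamine controls for 90 minutes at 37 degrees C. DiscoveRx reagent added for 30–60 minutes at room temperature; luminescence read, quantitative HTS format.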
# Numbers without * were called inactive; ? = inconclusive; . = not tested or not shown; ! = not confirmed by another sample.
SMILES,D1 PAM,D1 agonist,D1 antagonist,DRD3 agonist,D3 antag
CN(C)S(=O)(=O)Oc1ccc(C(=O)Nc2cccc(C(F)(F)F)c2)cc1,-1,10,-30,1,-6
Cc1nn(C)c(=S)n1-c1ccc(Cl)cc1,0,2,5,0,-52*
CCOC(=O)C1CCN(CCC(=O)Nc2ccc(Br)c(C)c2)CC1,-6,136*!,4,-4,-28
CC1=NN(c2nc(N)nc(/C(C#N)=C/c3ccc([N+](=O)[O-])o3)n2)C(C)(C)C1,.,.,.,-7,-61*
CCCN(CCC)CCCNC(=O)c1sc2nc3n(c(=O)c2c1C)CCC3,-1,-1,-6,-17,.
CCC(C)NC(=O)c1cc2n(n1)CCCN(Cc1ccc(C)cc1)C2=O (configuration not stated),0,0,-1,-12,.
CC(=O)c1c(C)[nH]c(C(=O)COC(=O)c2cccnc2Cl)c1C,-1,11,-33*,1,-28
COc1ccc(Nc2oc(-c3ccc(COc4ccccc4C)o3)nc2C#N)cc1,-2,18,9,11,.
COc1ccc(NS(=O)(=O)c2cccs2)c(OC)c1,5,1,0,1,32
COc1ccc(-c2cc(C(F)(F)F)nc(SCC(=O)NC(C)c3ccccc3)n2)cc1 (configuration not stated),-4,2,7,-10,.
COc1ccc(Sc2ncnc3onc(C)c23)cc1,-3,-1,-42*,-1,-16
COc1ccccc1-c1cc(C(F)(F)F)nc(S(=O)(=O)CCCC(=O)NCc2ccc(F)cc2)n1,5,1,16,-9,-67*
N#Cc1c(Nc2ccccc2Cl)s[nH]c1=O,1,2,-13,-3,-65*
COc1ccc(C(=O)NC(CO)c2nnc(SCc3ccc(Cl)c(Cl)c3)n2C)cc1 (configuration not stated),0,0,-34*,-3,-28
O=C(NNc1ccnc2cc(Cl)ccc12)C1CCCCC1,-4,14,-32*,5,-6
Nc1cccc(C#Cc2ccc3c(=O)c4ccccc4oc3c2)c1,-2,0,.,27,11
CC1=C(C(=O)N2CCCCC2)C(c2ccc(Cl)cc2)n2c(nc3ccccc32)N1 (configuration not stated),2,0,9,-5,.
CCCN(C(=O)COc1cc(=O)n(CC)c2ccccc12)c1ccc(C(C)C)cc1,-1,1,1,-24,.
COc1ccc(S(=O)(=O)N(CCc2ccccc2)CC(=O)NCc2ccc(C)cc2)cc1,-2,26,-26,3,.
Cc1ccc(-c2nn(-c3cccc(F)c3)cc2CN2CCN(c3ccccn3)CC2)o1,-9,1,9,-3,-70*
O=C1CC(N2CCN(C/C=C/c3ccccc3)CC2)C(=O)N1CCc1ccccc1 (configuration not stated),-9,10,-22,-20,?
O=C(COC(=O)c1ccc([N+](=O)[O-])s1)Nc1ccc(F)cc1,-3,4,-38*,3,-8
O=C(O)CN(CC(=O)O)CC(=O)O,.,.,.,-46,-73*
COc1cccc(CNC(=O)c2cc3oc4ccccc4c3n2C)c1OC,-10,3,-32*,4,11
O=C(Nc1ccc(Br)cc1)c1ccc(N2C(=O)C3CCCCC3C2=O)cc1 (configuration not stated),-6,4,-37*,0,-9
SMILES,D1 PAM,D1 agonist,D1 antagonist,DRD3 agonist,D3 antag
COC(=O)c1ccc(Cn2c(=O)cc(C)c3c(C)nn(C)c32)cc1,-5,18,-24,37*,.
O=C(NCc1cccnc1)c1ccc(-c2cccc(Cl)c2Cl)o1,-5,9,-6,-17,-25
OC(COc1ccc(Br)cc1)CN1CCN(c2ccccc2)CC1 (configuration not stated),-6,12,-46*,15,-51*
O=C(Nc1cccc(F)c1)C1CCN(c2nnnn2-c2ccccc2)CC1,-4,3,-30*,-1,17
CN(CC(=O)NCCN1CCN(c2ccccc2)CC1)S(=O)(=O)c1ccc2c(c1)CCC(=O)N2,-5,1,-20,21,-64*
OCC1(Cc2cccc(Cl)c2)CCCN(Cc2cnn(-c3ccccc3)c2)C1 (configuration not stated),-5,4,4,-18,-62*
CCc1ccc(OCC(=O)NCCN(C)C)c(Br)c1,1,1,-34*,-3,-18
CS(=O)(=O)N1CCC(C(=O)Nc2cc(Cl)c(Cl)cc2Cl)CC1,1,6,-34*,0,8
CC(C)(C)c1ccc(OCCOCCn2c(-c3ccc(Cl)cc3)nc3ccccc3c2=O)cc1,0,0,-20,-4,.
CC(C)Oc1ccc(CNS(=O)(=O)c2cnc(N)nc2)cc1,-2,0,27,8,.
O=C(CSc1nccn1-c1ccc(F)cc1)Nc1ccc(OC(F)(F)F)cc1,-5,0,-76*,4,.
O=C(O)c1cccc(-c2noc(-c3ccccc3F)n2)c1,-3,2,20,.,.
COc1cccc(OCCCCN2CCCCC2)c1,-3,-1,26,-33,-83*
Nc1nnnn1/N=C/c1cc(Cl)cc(Cl)c1O,2,126*,-4,-10,-29
Cc1ccc(C)c(N2CCN(C(=O)c3c(C)oc4nc(C)nc(N5CCOCC5)c34)CC2)c1,-3,0,2,-17,.
CN1CCN(Cc2ccc(OCc3ccccc3)cc2)CC1,-5,7,-2,-3,-6
O=C(CCCN1CCC(C(=O)c2ccc(F)cc2)CC1)c1ccc(F)cc1,-8,7,-85*,-23,-101*
CCOC(=O)Cc1ccc(NC(=O)Nc2cccc(OCc3cc(=O)n4cc(C)ccc4n3)c2)cc1,0,1,7,5,.
Cc1nnc(N2CCC(C(=O)NCCC(C)C)CC2)c2nn(-c3ccc(Cl)cc3)c(C)c12,0,7,12,-3,.
COc1ccc(C(=S)Nc2ccc(C)cc2)cc1,-8,2,-21,-11,-67*
CCOC(=O)c1ccc(NC(=O)CSc2nc(C)c(Cc3ccccc3)c(=O)[nH]2)cc1,0,8,-30*,2,.
CCOC(=O)c1ccc(NC(=O)CCc2nc3cccnc3n2Cc2cccs2)cc1,0,0,-6,9,.
COc1ccc(C(CNC(=S)NCc2ccccc2)N2CCCC2)cc1 (configuration not stated),-2,25,-9,-35,-58*
Cc1cc(NC(=O)c2cccs2)cc(-c2nc3cc(Cl)ccc3o2)c1O,-3,1,3,-3,.
O=C(Nc1cccnc1)c1ccc(F)cc1,-3,0,-2,-1,-25
CC(C)(C)OC(=O)N1CCC(c2c(C(=O)Nc3ccc4c(c3)OCCO4)cnn2-c2ccccc2)CC1,-8,2,-30*,7,.
C=CCC1C=CCC(CC=C)N1C(=O)c1ccccc1[N+](=O)[O-] (configuration not stated),-1,2,-3,2,17
